The panel holds about 83,000 compounds, 20% with a hit somewhere; the sample as a whole holds those more often.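 96-well plates, one dose, 48 hours. Percent growth reported; active if below 10.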 A number with no mark means an inactive call. Activity calls are given as the source filed them.
What was measured:
Test in all cases: NCI-60 one-dose screen, 48 h (100 = growth as untreated, 0 = no growth, -100 = all killed)
Conditions in all cases: 10 µM unless noted
[1] = tested on: NCI-H23 lung
[2] = tested on: NCI-H226 lung
[3] = tested on: NCI-H322M lung
[4] = tested on: HOP-62 NSCLC
[5] = tested on: NCI-H460 lung
[6] = tested on: HOP-92 NSCLC
[7] = tested on: NCI-H522 lung
[8] = tested on: A549/ATCC NSCLC
[9] = tested on: 786-0 renal
[10] = tested on: COLO 205 colon

| SMILES | growth [1] | growth [2] | growth [3] | growth [4] | growth [5] | growth [6] | growth [7] | growth [8] | growth [9] | growth [10] |
| --- | --- | --- | --- | --- | --- | --- | --- | --- | --- | --- |
| N#C/C(=C\c1ccc2ccccc2c1)C(=O)Nc1sc2c(c1C#N)CCC2 | 99.5% | 94.1% | 113% | 106% | 104% | 81.4% | 96.7% | 98.4% | 99.6% | 115% |
| NS(=O)(=O)Oc1ccc2nc(Nc3ccc(F)c(F)c3)ccc2c1 | 96.3% | 90.5% | 92.9% | 99.4% | 98.1% | 115% | 91.4% | 79.6% | 89.6% | 93.8% |
| C/C(=C(/c1ccc(O)cc1)c1ccc(OCCN(C)C)cc1)c1ccc(Cl)cc1 | 56.8% | 89.4% | 48% | 67.4% | 15% | 32.5% | 57.8% | 56.4% | 50.2% | -88.7% (active) |
| O=C1Nc2cc(OC(F)(F)F)ccc2Oc2ccc(-c3ccnc(N4CCNCC4)c3)cc21 | 27.4% | 53% | 39% | 21.6% | -80.6% (active) | -0.729% (active) | -57.2% (active) | 9.42% (active) | -62.7% (active) | -80.2% (active) |
| ClC(Cl)c1nc(-c2cccs2)n2nc(-c3ccccc3)cc2n1 | 4.85% (active) | 82.6% | -28.8% (active) | -6.27% (active) | -40.1% (active) | -27.7% (active) | 75.1% | -16.1% (active) | 40.2% | -40.7% (active) |
| Nc1nc(-c2cccc([N+](=O)[O-])c2)c(N=Nc2ccccc2[N+](=O)[O-])s1 | 3.8% (active) | 4.17% (active) | 76.7% | -36.1% (active) | 39.5% | -28.4% (active) | 26.4% | 36.1% | -66.4% (active) | 93.7% |
| COc1ccc(OC)c([C@H]2c3[nH]c4ccccc4c3C[C@H]3C(=O)N(CCCCCCC(=O)NO)CC(=O)N23)c1 | 100% | 103% | 93.3% | 85.4% | 87.1% | 82% | 69.2% | 106% | 99.5% | 86.4% |
| O=C(c1cccc(F)c1)n1ccc2cc(NC(=S)Nc3cccnc3)ccc21 | 100% | 112% | 99% | 106% | 98.6% | 123% | 87.1% | 98.7% | 80.5% | 115% |
| C=CCn1c(SCC(=O)Nc2cccc(C(=O)/C=C/c3ccc(Br)cc3)c2)nc2ccccc2c1=O | 85.1% | 94.1% | 86.6% | 96.8% | 94.9% | 78.4% | 75.3% | 86.4% | 97.7% | 111% |
| O=C1C[C@@H](c2ccccc2)Oc2c(Cc3ccccc3O)c(O)c(Cc3cc(Cc4cc(Cc5ccccc5O)ccc4O)ccc3O)c(O)c21 | 94.7% | 86% | 110% | 97.4% | 104% | 78% | 107% | 101% | 100% | 111% |
| O=C1c2c(O)cc(O)cc2O[C@@H](c2ccc(O)cc2)[C@@H]1c1c(O)cc(O)c2c(=O)cc(-c3ccc(O)c(O)c3)oc12 | 92% | 76.6% | 97% | 96.3% | 112% | 104% | 97.4% | 106% | 100% | 114% |
| CN(C)CCn1c2ccc(N)cc2c2nc3ccccc3nc21 | 28.2% | 34.3% | 34.7% | 31.5% | 6.26% (active) | 47.7% | 30.1% | 25.8% | 35.6% | 9.4% (active) |
| C#Cc1ccc(NC(=O)c2ccc(/C=C/C(=O)c3nccn3C)cc2)c(F)c1 | 11.4% | 42.8% | 19.8% | 2.11% (active) | 6.28% (active) | 67.5% | 20.4% | 19.9% | 37.7% | 73% |

Reference: PubChem BioAssay (NCI)
